# Measured values published in PubChem BioAssay AID2549 (National Center for Advancing Translational Sciences (NCATS), 2010).
# Where “and” joins values, the source holds several entries; their conditions need not be identical. Equal entries are not always repeated. The whole screen tested about 240,000 compounds, of which about 1,300 (0.54%) were called active. Not shown: some 1% with an inconclusive outcome. This is one part of a sample in which actives are shown more often than they occur. Calls follow the shape of the dose curve; as a rule, active = well fitted inhibition curve with a large enough effect; inconclusive = small, poorly fitted or top-dose-only effect; inactive = flat fitted curve, though single readings scatter. Some structures have more than one record in an assay (separate samples or runs), and their calls can disagree.
# Biological target: ATP-dependent DNA helicase Q1 (Homo sapiens) (UniProt P46063)
# Test: qHTS Assay for Inhibitors of RecQ-Like Dna Helicase 1 (RECQ1); also: nearly all actives have a fitted effect of over 30% in size;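 as to activity, negative = inhibition: plate controls were vehicle for no effect and no enzyme for full effect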
# Settings: RECQ1 DNA unwinding, red fluorescence kinetic read; series mostly up to 57.3 µM; activity, negative = inhibition: at the top concentration
# Summary of the method: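 50 nM RECQ1T1 preincubated 15 min with compound in Tris pH 8.0 buffer with MgCl2, DTT, Tween-20 and 2.5 ug/ml poly(dI-dC); started with 200 nM TAMRA/BHQ-2 forked duplex and 2 mM ATP. Unwinding read as fluorescence (525/598 nm), two reads 2 h apart.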
# Potency is read from the fitted curve at half-maximal effect.
# ATP-dependent DNA helicase Q1 (Homo sapiens), sequence (P46063 whole entry, looked up): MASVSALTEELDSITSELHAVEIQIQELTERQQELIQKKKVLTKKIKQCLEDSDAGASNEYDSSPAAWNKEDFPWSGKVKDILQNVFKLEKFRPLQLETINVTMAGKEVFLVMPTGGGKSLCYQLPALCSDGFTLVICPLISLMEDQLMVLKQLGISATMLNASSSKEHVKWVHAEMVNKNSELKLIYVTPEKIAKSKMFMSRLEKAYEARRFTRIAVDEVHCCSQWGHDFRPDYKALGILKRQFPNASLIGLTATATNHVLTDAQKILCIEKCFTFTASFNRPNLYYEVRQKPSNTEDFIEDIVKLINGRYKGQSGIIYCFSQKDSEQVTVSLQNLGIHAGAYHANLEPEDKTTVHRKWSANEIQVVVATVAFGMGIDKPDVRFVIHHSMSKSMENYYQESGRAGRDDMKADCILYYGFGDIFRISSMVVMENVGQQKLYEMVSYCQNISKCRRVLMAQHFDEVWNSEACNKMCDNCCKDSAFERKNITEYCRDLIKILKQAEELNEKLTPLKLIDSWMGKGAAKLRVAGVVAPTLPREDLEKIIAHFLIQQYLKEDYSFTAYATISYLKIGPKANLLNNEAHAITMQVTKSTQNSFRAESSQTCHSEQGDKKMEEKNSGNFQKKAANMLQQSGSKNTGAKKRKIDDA
Structure (SMILES),"activity, negative = inhibition",Potency,outcome
Cc1ccc(NC(=O)CSc2nnc(CNC(=O)c3ccccc3F)o2)cc1,-3.3% (inactive),,
S=c1[nH]c2ccccc2c2ccccc12,-10.8% (inactive),,
Clc1ccccc1CSc1nnc(-c2ccco2)c(-c2ccco2)n1,,35.5 µM (active),
CCOC(=O)C(CC)/C(C)=N\NC(=O)c1cccc(C)c1 (stereo not drawn),3.83% (inactive),,
O=C(O)c1cccc(N2C(=O)Nc3ccccc3N2O)c1,-9.45% (inactive),,
CC[C@H](C)[C@H](NC(=O)[C@@H](N)CCC(=O)O)C(=O)N[C@@H](CC(C)C)C(=O)N[C@@H](CC(=O)O)C(=O)N[C@H](C(=O)N1CCC[C@H]1C(=O)N[C@@H](CO)C(=O)N[C@H](C(=O)O)[C@@H](C)O)C(C)C,-7.19% (inactive),,
O=C(NCc1ccccn1)[C@]1(C(F)(F)F)C[C@H](CCc2ccccc2)CCCO1,,,inactive
Cc1cc(=O)[nH]c(S)c1C#N,,22.4 µM (active),
Cc1sc2nc(CSCC(=O)Nc3c(Cl)cccc3Cl)[nH]c(=O)c2c1C,-7.69% (inactive),,
O=C(CCC(=O)c1cccs1)NCc1ccccc1,-7.98% (inactive),,
C/C=C\C=C\C(=O)N1CC2(CC(c3cccc(NC(=O)/C(C)=C\C)c3)=NO2)C[C@H]1C(N)=O (stereo partly drawn),,20 µM (active),
COc1ccc(OCC(=O)Nc2nnc(-c3ccco3)s2)cc1,,31.6 µM (active),
C[C@H]1CCC[C@@]2(C)CCCC[C@]12O,-12% (inactive),,
COc1ccc(OC)c(C(=O)c2ccc(C(=O)N3CCN(Cc4csc(C)n4)CC3)cc2)c1,,,inactive
O=c1cc(-c2ccc(O)cc2)oc2c([C@@H]3O[C@H](CO)[C@@H](O)[C@H](O)[C@H]3O)c(O)cc(O)c12,-22.9% (inactive),,
CCOC(=O)C(C)Sc1nnc(CSc2nc3nc(C)cc(C)n3n2)o1 (stereo not drawn),-0.989% (inactive),,
Cc1ccc(C)c(CSc2nc(-c3ccco3)nc3c2c(=O)n(C)c(=O)n3C)c1,-6.89% (inactive),,
COC(=O)CCc1ccccc1S(=O)(=O)N(CCC(=O)OC)Cc1ccccc1,-5.73% (inactive),,
CCC(C)(C)NC(=O)c1cc([N+](=O)[O-])ccc1N1CCCCC1,-6.6% (inactive),,
CC(=O)c1ccc(S(=O)(=O)N2CCN(C(=O)/C=C/c3ccc4ccccc4n3)CC2)cc1,,25.1 µM (active),
CC/C=C/C(=O)N1CC2(CC(c3cccc(NC(=O)CC)c3)=NO2)C[C@H]1C(N)=O (stereo partly drawn),7.15% (inactive),,
NCCCCC(N)C(=O)O (stereo not drawn),-3.84% (inactive),,
O=C(COC(=O)CCC(=O)c1cccs1)NCc1ccco1,,7.94 µM (active),
C=C1CCN(C(CC(C)C)C(=O)N2CCOCC2)S(=O)(=O)c2ccccc21 (stereo not drawn),,,inactive
O=P(O)(O)C(O)c1ccc2ccccc2c1 (stereo not drawn),-4.2% (inactive),,
C=CCNC(=S)NNC(=O)c1cc(Cl)ccc1OC,-9.23% (inactive),,
COc1ccc(C(CCN2CCOCC2)c2c(OC)cc(OC)c3c2OC(=O)CC3c2ccc(OC)cc2)cc1 (stereo not drawn),-5.93% (inactive),,

Structure (SMILES),"activity, negative = inhibition",Potency,outcome
C/C(=N\NC(=S)NCc1ccccc1)C1CCCCC1,,,inactive
CCc1nnc(NC(=O)c2sc3nc(C)cc(COC)c3c2N)s1,-2.43% (inactive),,
O=C(NCc1ccccc1)C1=C[C@H](C2CC2)C[C@H](OCc2ccc(CO)cc2)O1,-0.989% (inactive),,
O=C(COC(=O)C12CC3CC(CC(C3)C1)C2)NCc1ccco1,-0.842% (inactive),,
Oc1ccc(-c2c(-c3ccccc3)nn3c(C(F)(F)F)cc(C(F)(F)F)nc23)cc1,8.87% (inactive),,
COc1cc(OC)c2c(c1C(CCN1CCCCC1)c1ccc(N(C)C)cc1)OC(=O)CC2c1ccc(N(C)C)cc1 (stereo not drawn),,inactive,
CCCn1c(C(O)c2ccc(OCC)cc2)nc2ccccc21 (stereo not drawn),-5.82% (inactive),,
CC[C@H](C)[C@H](NC(=O)[C@H](Cc1ccc(O)cc1)NC(=O)[C@@H](NC(=O)[C@H](CCCN=C(N)N)NC(=O)[C@@H](N)CC(=O)O)C(C)C)C(=O)N[C@@H](Cc1cnc[nH]1)C(=O)N1CCC[C@H]1C(=O)N[C@@H](Cc1ccccc1)C(=O)O,14.2% (inactive),,
Nc1ccc2c3c(cccc13)C(=O)NC2=O,,inactive and 25.1 µM (active),
O=[N+]([O-])c1cccc(Nc2c3ccccc3nc3ccccc23)c1,-1.8% (inactive),,
O=C(NN1C(=O)C2C(C1=O)C1C=CC2C12CC2)c1ccccc1Cl (stereo not drawn),-3.11% (inactive),,
Cc1ccc(S(=O)(=O)N2CCC(=O)N([C@H](COCc3ccccc3)Cc3ccccc3)CC2)cc1,-4.94% (inactive),,
Cc1ccc(-c2cc(C(=O)N/N=C/C=C/c3ccco3)c3ccccc3n2)cc1C,,,inactive
CN(C)S(=O)(=O)Oc1ccccc1C(=O)Nc1ccccc1Cl,2.71% (inactive),,
O=C(NNC(=O)c1cc2c(s1)CCCC2)c1ccccc1,,,inactive
COc1ccc(C2/C=C\CN(C(=O)c3ccc(C)cc3)C(Cc3ccccc3)C(=O)N2Cc2ccc(F)cc2)cc1 (stereo not drawn),,,inactive
CCc1ccc2nc3sc(C(=O)Nc4nnc(CC)s4)c(N)c3cc2c1,,31.6 µM (active),
CCOc1ccccc1/C=c1\sc2nc(-c3ccco3)nn2c1=O,-5.09% (inactive),,
C[C@@H]1O[C@@H](OC[C@H]2O[C@@H](Oc3cc(O)c4c(c3)O[C@H](c3ccc(O)c(O)c3)CC4=O)[C@H](O)[C@@H](O)[C@@H]2O)[C@H](O)[C@H](O)[C@H]1O,-12.6% (inactive),,
O=c1cc(CCl)nc2scc(-c3ccccc3)n12,-7.89% (inactive),,
Oc1ccc(O)c2c(O)cccc12,,3.98 µM (active),
CS(=O)(=O)c1ccc2c(c1)SC1=NC(=O)/C(=C/c3ccco3)C(=N)N12,,28.2 µM (active),
Cc1cccc(N=C2NC(=O)/C(=C/c3cn(C)c4ccccc34)S2)c1,,,inactive
Cc1cccn2c(=O)c(/C=C3\SC(=S)N(CC(C)C)C3=O)c(NCCCOC(C)C)nc12,2.64% (inactive),,
CCCOc1ccc(NC(=O)CC2C(=O)N(C)C(=S)N2Cc2ccc3c(c2)OCO3)cc1 (stereo not drawn),,inactive,
Cc1ccc(Nc2c3c(nc4ccccc24)CCC3)cc1,-5.59% (inactive),,
